According to PubChem BioAssay AID652208 (Broad Institute, 2013):
Measured potencies and affinities stand elsewhere. Unmarked numbers belong to inactive results.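 Rule for the calls: active = Loss of cell signal with fitted half-effect dose at or below twice the top valid tested dose; inconclusive = Poor fit, or flat fit from -70 to -30 percent; inactive = Half-effect above limit, rising signal, or flat within 30 percent.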

Assay: HEK293T cell cytotoxicity, dose response, cytotoxicity control for HIV Vif inhibitor project, cherry-picks (AID 652208);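 note: 0% = median neutral control wells and -100% = median staurosporine control wells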
Settings: HEK293T viability, CellTiter-Glo luminescence, 24 h; series mostly up to 26 µM; activity change, negative = cytotoxicity: at the top concentration

Q: With `Cc1cccc2cc(COC(=O)c3ccco3)c(=O)[nH]c12` as the compound, how does the “activity change, negative = cytotoxicity” value read?
A: 8.92%

Q: Which “activity change, negative = cytotoxicity” value does the source give for `COc1ccccc1Nc1nnc(C)c(=O)[nH]1` here?
A: -4.17%

Q: With `O=C(c1cc(Cl)c(=O)n(Cc2ccccc2)c1)N1CCOCC1` as the compound, how does the “activity change, negative = cytotoxicity” value read?
A: 13.2%

Q: Which “activity change, negative = cytotoxicity” value does the source give for `Cc1nc(SCC(=O)N2CCCC2=O)nc(C)c1C` here?
A: 5.18%

Q: For `Nc1nc(-c2ccc3ccccc3c2)cs1`, which “activity change, negative = cytotoxicity” value is on record?
A: 4.51%

Q: For `Cc1cccc(N2CCN(C(=O)c3cc4ccccc4oc3=O)CC2)c1C`, which “activity change, negative = cytotoxicity” value is on record?
A: 5.98%

Q: For `COc1cc(C(=O)NCCc2cn3ccc(C)cc3n2)cc(OC)c1OC`, which “activity change, negative = cytotoxicity” value is on record?
A: 4.46%

Q: For `O=C(COC(=O)c1ccccc1Br)NC1CCCC1`, which “activity change, negative = cytotoxicity” value is on record?
A: -10.5%

Q: For `COc1ccc(-c2cc(C(=O)Nc3cnn(Cc4ccccc4C)c3)no2)cc1OC`, which “activity change, negative = cytotoxicity” value is on record?
A: -10.7%

Q: Which “activity change, negative = cytotoxicity” value does the source give for `COCCNCC(=O)Nc1nc(C)cs1` here?
A: -4.98%

Q: Which “activity change, negative = cytotoxicity” value does the source give for `O=C(O)/C=C/C(=O)Nc1cccc(C(F)(F)F)c1` here?
A: 3.54%

Q: Which “activity change, negative = cytotoxicity” value does the source give for `Cc1ccc2c(c1)N(CC(=O)NCC1CCCO1)C(=O)C(C(C)C)O2` (stereo not drawn) here?
A: 1.69%

Q: For `CCOC(=O)C1CCCN1C(=O)C1(NC(C)=O)CCCC1` (stereo not drawn), which “activity change, negative = cytotoxicity” value is on record?
A: 5.09%

Q: For `O=C(c1cc(-c2ccccc2O)on1)N1CCCCCC1`, which “activity change, negative = cytotoxicity” value is on record?
A: -3.85%

Q: Which “activity change, negative = cytotoxicity” value does the source give for `Cc1ccc(S(=O)(=O)NC(=O)Nn2c(C)nnc2C)cc1` here?
A: -11.6%

Q: Which “activity change, negative = cytotoxicity” value does the source give for `COc1ccc(CNC(=O)COC(=O)c2cc(S(=O)(=O)N3CCOCC3)ccc2O)cc1OC` here?
A: -4.34%

Q: Which “activity change, negative = cytotoxicity” value does the source give for `COc1ccc(C(=O)NCc2oc(-c3ccccc3)cc2C(=O)O)cc1` here?
A: 5.02%

Q: For `CCOc1ncccc1C(=O)OCc1ccccc1`, which “activity change, negative = cytotoxicity” value is on record?
A: -8.04%

Q: For `CCn1c(SCc2nc3ccccc3c(=O)[nH]2)nc2ccccc2c1=O`, which “activity change, negative = cytotoxicity” value is on record?
A: -8.27%

Q: Which “activity change, negative = cytotoxicity” value does the source give for `COc1ccc(OC)c(/C=C/c2nc3ccccc3[nH]c2=O)c1` here?
A: -29.7%

Q: For `COc1ccccc1N1C(=O)c2cccc3c(N(C)CCO)ccc(c23)C1=O`, which “activity change, negative = cytotoxicity” value is on record?
A: 0.642%

Q: With `COc1cc(-c2cnc3c(NC=O)cc(-c4ccccc4)cn23)cc(OC)c1OC` as the compound, how does the “activity change, negative = cytotoxicity” value read?
A: -9.14%

Q: Which “activity change, negative = cytotoxicity” value does the source give for `Cc1cc(C(=O)Nc2c(F)c(F)c(F)c(F)c2F)n(-c2ccccc2)n1` here?
A: -23.7%

Q: For `CCC(=O)N(CCC1(C(C)C)CCOC(C)(C)C1)Cc1ccco1` (stereo not drawn), which “activity change, negative = cytotoxicity” value is on record?
A: -3.81%

Q: Which “activity change, negative = cytotoxicity” value does the source give for `CCOC(=O)C1CCCN(CC(=O)Nc2c(C(=O)OC)[nH]c3ccc(Cl)cc23)C1` (stereo not drawn) here?
A: -13.6%

Q: Which “activity change, negative = cytotoxicity” value does the source give for `CC(=O)Nc1ccc(C2(c3ccc(NC(C)=O)cc3)NC(=O)c3ccccc32)cc1` here?
A: 11.7%

Q: Which “activity change, negative = cytotoxicity” value does the source give for `CCC1(CC)NC(=O)N(CC(=O)Nc2ccc(OCc3ccccc3)cc2)C1=O` here?
A: -11.7%

Q: For `CCC(=O)Nc1ccc(-c2nnc(SCc3ccc(C(=O)Nc4nccs4)cc3)n2CC)cc1`, which “activity change, negative = cytotoxicity” value is on record?
A: -3.47%

Q: Which “activity change, negative = cytotoxicity” value does the source give for `COc1ccc(N=C2NC(=O)S/C2=C\c2ccc(N(C)C)cc2)cc1` here?
A: -5.14%

Q: With `COc1cc(/C=C/C(=O)O)ccc1S(=O)(=O)N1CCCc2ccccc21` as the compound, how does the “activity change, negative = cytotoxicity” value read?
A: 3.17%

Q: For `CCOC(=O)c1nc(Nc2ccc(C(=O)OC)cc2)c2ccccc2n1`, which “activity change, negative = cytotoxicity” value is on record?
A: -17.9%

Q: Which “activity change, negative = cytotoxicity” value does the source give for `Cc1cccc(C)c1NC(=O)COc1ccc2c(C)c(Cc3ccccc3)c(=O)oc2c1C` here?
A: 6.84%

Q: With `CCNC(=O)[C@H]1O[C@@H](n2cnc3c(N)nc(NCCc4ccc(CCC(=O)O)cc4)nc32)[C@H](O)[C@@H]1O` as the compound, how does the “activity change, negative = cytotoxicity” value read?
A: 4.52%

Q: For `N#Cc1cc2c(=O)n3ccccc3nc2n(-c2ccccc2Cl)c1=O`, which “activity change, negative = cytotoxicity” value is on record?
A: -12.7%

Q: With `CCN(CC(=O)Nc1c(F)cccc1F)C(=O)c1cccc(-n2cccc2)c1` as the compound, how does the “activity change, negative = cytotoxicity” value read?
A: 0.82%

Q: For `O=C(CCN1CCOCC1)Nc1ccc(Cl)cc1`, which “activity change, negative = cytotoxicity” value is on record?
A: 0.037%

Q: For `O=C(CSc1ncccn1)NC(=O)Nc1ccc2c(c1)OCCO2`, which “activity change, negative = cytotoxicity” value is on record?
A: -4.69%

Q: For `COc1ccc2c(CC(=O)Nc3ccccc3OC)coc2c1`, which “activity change, negative = cytotoxicity” value is on record?
A: -3.21%
